Drawing on PubChem BioAssay (NCATS), this text covers max response, outcome and Potency for 12 compounds.

Test [1] has as its system CRL-7250. Description: Cytotoxic Profiling of Annotated Libraries Using Quantitative High-Throughput Screening (AID 1296008). For max response: % is set by controls: 0 for no effect and ±100 for the full control effect. Note: nearly all actives have a fitted effect of over 60% in size. Note: potency is the fitted concentration of half-maximal effect. The following applies: Five cell lines viability, CellTiter-Glo ATP luminescence, 48-72 h; max response: stronger effect = lower value. In a few lines:
(§1)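 Cells exposed to compounds for 48 or 72 hr at 37 degrees Celsius. Viability read as ATP-coupled luminescence with CellTiter-Glo after 10 min at room temperature.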
A general note: ATP-based viability assays read luminescence as a measure of living cells.

For test [2], the system named is HEK293. The description is as above. The following applies: Five cell lines viability, CellTiter-Glo ATP luminescence, 48-72 h; max response: stronger effect = lower value. In a few lines:
as §1

For test [3], the system named is HaCat. The description is as above. The following applies: Five cell lines viability, CellTiter-Glo ATP luminescence, 48-72 h; max response: stronger effect = lower value. The procedure, abridged: as §1
For test [4], the system named is KB-3-1. The description is as above. To be noted: Five cell lines viability, CellTiter-Glo ATP luminescence, 48-72 h; max response: stronger effect = lower value. The procedure, abridged: as §1
The test system of test [5] is NIH3T3. The description is as above. The following applies: Five cell lines viability, CellTiter-Glo ATP luminescence, 48-72 h; max response: stronger effect = lower value. The procedure, abridged:
as §1

For test [6], the system named is NIH3T3. Nature of the test: qHTS assay to identify novel small-molecules to repurpose for Merkel cell carcinoma treatment (AID 1296009). Note: nearly all actives have a fitted effect of over 60% in size. To be noted: MCC and control cell lines, CellTiter-Glo viability, 72 h; at 44.8 µM (top of the series) unless noted. In a few lines:
(§2)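 Cells were treated for 72 hr at 37 degree celsius with compounds in 8- or 11-point dose response. Viability was read by CellTiter-Glo luminescence, normalized to no-cell (cytotoxicity) and DMSO controls.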
In general terms: qHTS replaces the single test concentration by a dilution series.

The subject of test [7] is C33A. Nature of the test: Primary qHTS to identify gynecologic anti-cancer compounds using libraries of approved drugs and bioactive compounds (AID 1345084). Note: nearly all actives have a fitted effect of over 55% in size. Note: potency is the fitted concentration of half-maximal effect. The following applies: Gynecologic cancer cell panel viability, ATPlite luminescence, 48 h; series mostly up to 57.5 µM. The procedure, abridged: (§3)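 Cell viability after 48 h drug treatment, ATPlite luminescence readout; five doses.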

The subject of test [8] is CASKI. The test is described as above. To be noted: Gynecologic cancer cell panel viability, ATPlite luminescence, 48 h; series mostly up to 57.5 µM. In a few lines:
as §3

Test [9] has as its system Es-2. Described as above. The following applies: Gynecologic cancer cell panel viability, ATPlite luminescence, 48 h; series mostly up to 57.5 µM. In a few lines:
as §3

Test [10] concerns HeLa. The test is described as above. The following applies: Gynecologic cancer cell panel viability, ATPlite luminescence, 48 h; series mostly up to 57.5 µM. In a few lines:
as §3

Test [11] concerns HEK293T. Nature of the test: qHTS assay to identify novel small-molecules to repurpose for Merkel cell carcinoma treatment (AID 1296009). Note: nearly all actives have a fitted effect of over 60% in size. The following applies: MCC and control cell lines, CellTiter-Glo viability, 72 h; at 44.8 µM (top of the series) unless noted. The procedure, abridged: as §2
The test system of test [12] is CAOV3. Description: Primary qHTS to identify gynecologic anti-cancer compounds using libraries of approved drugs and bioactive compounds (AID 1345084). Note: nearly all actives have a fitted effect of over 55% in size. Note: potency is the fitted concentration of half-maximal effect. To be noted: Gynecologic cancer cell panel viability, ATPlite luminescence, 48 h; series mostly up to 57.5 µM. The procedure, abridged:
as §3

For test [13], the system named is HACAT. Description: qHTS assay to identify novel small-molecules to repurpose for Merkel cell carcinoma treatment (AID 1296009). Note: nearly all actives have a fitted effect of over 60% in size. To be noted: MCC and control cell lines, CellTiter-Glo viability, 72 h; at 44.8 µM (top of the series) unless noted. In a few lines:
as §2

Test [14] has as its system CRL-7250. Described as above. To be noted: MCC and control cell lines, CellTiter-Glo viability, 72 h; at 44.8 µM (top of the series) unless noted. In a few lines:
as §2

Several values for one entry are separate records, joined by “and”; a condition that tells them apart may be missing. Equal values may be shown once. Records with an inconclusive call do not appear. A number with no mark means an inactive call. Activity calls are given as the source filed them. Calls come from the whole dose curve; as a rule, active = well fitted curve in the direction sought with a large enough effect; inconclusive = small, poorly fitted or top-dose-only effect, or another doubt; inactive = no such curve, though single readings can be large; an effect the other way counts as inactive or inconclusive.

`CN(C(=O)Cc1ccccc1)C(CN1CCCC1)c1ccccc1` (configuration not stated): the max response was 0.97% in [1], 0.503% in test [2], 2.22% in test [3] and -9.97% in [4]. The compound was classed as inactive in [5] and in test [6]. For the same compound, the Potency result in test [7], in [8], in [9] and in [10] was “inactive” throughout.
With `C=C[C@H]1[C@H](O[C@@H]2O[C@H](CO)[C@@H](O)[C@H](O)[C@H]2O)OC=C2C(=O)OCC[C@H]21`, the max response was -1.15% in test [1] and 1.24% in test [3]. Besides, the result in test [2], in test [4], in [5], in [11] and in test [6] was inactive. Further, the Potency entry in test [7], in test [12], in test [8], in test [9] and in [10] was “inactive” each time.
On to `COc1cc(C(=O)O[C@H]2[C@@H]3C=CO[C@@H](O[C@@H]4O[C@H](CO)[C@@H](O)[C@H](O)[C@H]4O)[C@@H]3[C@@]3(CO)O[C@@H]23)ccc1O`, for which the max response in test [1] was -1.79%; in test [2], 4.28%. The result in [3], in test [4] and in test [5] was inactive. Moreover, in test [13], the outcome is “inactive [at 17.4 µM]”. Also, the Potency result in test [7], in [12], in [8], in test [9] and in test [10] was “inactive” throughout.
For the compound `CO[C@@H]1[C@H](O)[C@@H](O[C@@H]2C[C@H]3CC[C@@H]4C(CC[C@]5(C)[C@@H](C6=CC(=O)OC6)CC[C@]45O)[C@@]3(C)[C@H](O)C2)O[C@H](C)[C@@H]1O[C@@H]1O[C@H](CO)[C@@H](O)[C@H](O)[C@H]1O` (some centres not stated), the Potency was 0.109 µM (active) in test [1]; 0.343 µM (active) in test [2]; 0.769 µM (active) in test [3]; 0.432 µM (active) in test [4]; 0.199 µM (active) in test [7]; 1.26 µM (active) in [8]. Further, the results for the Potency in test [9] and in test [10] were 0.398 µM (active) and 0.562 µM (active), respectively. Besides, in [5], the compound was classed as inactive.
Consider `C=C(CO)C(=O)O[C@H]1C/C(C)=C/CC/C(CO)=C/[C@H]2OC(=O)C(=C)[C@H]12`, for which the max response in test [1] is -2.43%; in [2], -5.5%. For the same compound, the outcome in test [3], in test [5], in [13] and in [6] was inactive. For the same compound, the Potency entry in test [7], in [12], in [8], in test [9] and in test [10] was “inactive” in each case.
On to `CN(C)CCc1c[nH]c2ccc(CN3CCN(C)S3(=O)=O)cc12`, for which the figures for the max response in test [1] and in test [2] were 3.29% and -0.516%, respectively. The call in test [3], in [5] and in [13] was inactive. Besides, the Potency result in test [7], in test [12], in test [8], in test [9] and in test [10] was “inactive” each time.
Turning to `C[C@]12CC[C@@H](O)C[C@H]1CC[C@@H]1[C@@H]2CC[C@]2(C)C(=O)CC[C@@H]12`, the max response is -3.83% in test [1], -17.8% in test [2] and -0.89% in test [3]. For the same compound, the compound was classed as inactive in [4] and in test [5]. For the same compound, the Potency result in test [7], in test [12], in test [8], in test [9] and in [10] was “inactive” in each case.
Turning to `C[C@@]12C[C@@H](c3ccoc3)OC(=O)C1CC[C@]1(C)[C@H]2[C@H]2C=C[C@]1(O)C(=O)O2` (some centres not stated), the compound was classed as inactive in test [1], in test [2], in [5], in test [14], in test [11] and in [6]. In [3], the max response is -0.33%. Further, the Potency result in [7], in test [8], in [9] and in test [10] was “inactive” in each case.
With `COc1cc2c(cc1OC)[C@@]13CCN4CC5=CCO[C@H]6CC(=O)N2[C@H]1[C@H]6[C@H]5C[C@H]43`, the max response in [1] was -0.912%; in test [2] it was -25.1%; in test [3], -7.03%; in [4], 8.18% and 2.14%; in [5], 1.02%. Moreover, the Potency entry in [7], in test [12], in test [8], in test [9] and in test [10] was “inactive” throughout.
As to `COC1CC(O[C@H]2CC[C@]3(C=O)C4CC[C@]5(C)[C@@H](C6=CC(=O)OC6)CC[C@]5(O)[C@@H]4CC[C@]3(O)C2)OC(C)C1O[C@@H]1O[C@H](CO)[C@@H](O)[C@H](O)[C@H]1O` (some centres not stated), the Potency is 0.0968 µM (active) in [1]; 0.153 µM (active) in test [2]; 1.53 µM (active) in [3]; 0.273 µM (active) in test [4]; 0.141 µM (active) in test [7]; 0.501 µM (active) in test [12]. Further, the Potency in [9] and in test [10] was 0.355 µM (active) each time. Moreover, the compound was classed as inactive in test [5].
With `C[C@H]1O[C@@H](O[C@H]2C[C@@H](O)[C@]3(CO)C4C(CC[C@]3(O)C2)[C@@]2(O)CC[C@H](C3=CC(=O)OC3)[C@@]2(C)C[C@H]4O)[C@@H](O)[C@@H](O)[C@H]1O` (some centres not stated), the Potency in test [1] was 0.122 µM (active); in [2], 0.343 µM (active); in test [3], 0.968 µM (active); in test [4], 0.432 µM (active); in test [7], 0.398 µM (active); in test [12], 0.562 µM (active). Also, the Potency was 0.355 µM (active) in test [9] and 0.562 µM (active) in test [10]. Further, the outcome in [5] was inactive.
In the case of `C[C@@H]1C(=O)O[C@H]2[C@H](O)[C@@]34[C@@H]5OC(=O)[C@@]3(O[C@@H]3OC(=O)[C@@H](O)[C@@]34[C@H](C(C)(C)C)[C@H]5O)[C@@]12O`, the max response in [1] is -6.45%; in [2], -8.33%. The compound was called inactive in test [3] and in test [5]. Besides, the outcome in [13] is “inactive [at 17.4 µM]”. The Potency entry in [7], in test [12], in test [8], in [9] and in test [10] was “inactive” each time.
